The results in this text go back to ChEMBL document CHEMBL3988442, “University of Dundee, Small-Polar-MMV Screening Library” (2021).

About 13,000 (27%) of roughly 48,000 compounds showed an effect of 50% or more. The list shows a part of the results.

For this experiment, the system named is Wolbachia pipientis. Description: Anti-Wolbachia Cell-Based Screen. Type of experiment: functional. Details: scale not given: in the data most compounds retested in dose-response had high values. The settings on record: 5 µM.
As to `Cc1nccn1-c1ccc(CNC(=O)c2ccc(O)nc2)cn1`, the “Percent Effect” value turned out to be -3.999%. In the case of `O=C(c1ccco1)N1CCc2c(nc(-c3ccncc3)[nH]c2=O)C1`, the “Percent Effect” value was 13.85%. As for `Cc1csc(NC(=O)C2CSCCC(=O)N2)n1` (stereo unspecified), the “Percent Effect” value is given as -7.391%. Turning to `OC[C@H]1CN(Cc2c(Cl)cccc2Cl)C[C@H]1CN1CCCCC1`, the “Percent Effect” value is reported as 2.429%. For the compound `O=C(O)C(F)(F)F.c1ccc(CN2CCc3ncnc(-c4ccoc4)c3CC2)nc1`, the “Percent Effect” value is given as -8.699%.

In the case of `CC(C)(C)c1ncc(C(=O)NCCNc2ncccn2)s1`, the “Percent Effect” value was 108.5%. Turning to `Cc1cc(C[C@@H]2COC[C@@H]2NC(=O)CCN2Cc3ccccc3C2)on1`, the “Percent Effect” value was determined as -14.09%. As to `COC(=O)NCC(=O)NC1CC(C)(C)Cc2oc(C)cc21` (stereo unspecified), the “Percent Effect” value is -2.578%.

As to `CN1CCN(c2ccc(NCc3ccsc3)cn2)CC1`, the “Percent Effect” value stood at -12.65%. Turning to `Cc1n[nH]c(=O)c2c(NC(=O)CN3CCOC(C)C3)oc(C)c12` (stereo unspecified), the “Percent Effect” value is on record as 0.9329%. Regarding `O=C(C1CCC1)N1CCC2(CCN(Cc3cccc(F)c3)CC2)CC1.O=C(O)C(F)(F)F`, the “Percent Effect” value was 18.44%. As to `O=C(NCc1ccco1)[C@H]1C[C@H]2OCC[C@H]2N(C(=O)c2ccco2)C1`, the “Percent Effect” value came to -11.04%.

As for `COc1ccc(COCC(O)CNC(=O)c2cnc(C)cn2)cc1` (stereo unspecified), the “Percent Effect” value is recorded as 4.456%. With `O=C(c1ccc(=O)[nH]c1)N1C[C@@H]2CC[C@H](C1)N(Cc1ccccc1)C2`, the “Percent Effect” value is 87.59%. Turning to `CCc1ccc(CC)c(NCC(=O)N2CCCC(NC(C)=O)C2)c1` (stereo unspecified), the “Percent Effect” value is 8.422%. Regarding `NC(=O)C1CCCN1CCCc1ccc(C(F)(F)F)cc1` (stereo unspecified), the “Percent Effect” value is reported as -6.15%. The figure for `Cc1nsc(N2CCN(C(=O)Nc3cccc(C#N)c3)CC2)n1` is -11.67%; for `COc1ccc(C(=O)Nc2cccc(SC)c2)c(OC)n1` it is 175.2%; for `COc1cccc(-c2nc3c([nH]2)CCNC3)c1F` it is -6.974%. In the case of `CN(CCc1ccc2c(c1)CCO2)CC1CCS(=O)(=O)C1` (stereo unspecified), the “Percent Effect” value is listed as 6.378%.

Turning to `CCOCCN1C[C@H](c2cccc(OC)c2)[C@@H](N)C1`, the “Percent Effect” value is reported as -6.771%. As for `CCn1cnnc1C1CCN(C(=O)c2cccc(N(C)C)c2)CC1`, the “Percent Effect” value worked out at 182%. The same measure for `CCOc1ccccc1OCC(=O)NCc1ncc(C)c(OC)c1C`: 8.111%; for `CC(C)Oc1ncc(C(=O)N2CCc3ccc(O)cc3C2)cc1Cl`: -26.56%. As to `CC1=Nc2c(c(=O)[nH]n2C(C)C)C(c2ccsc2)S1` (stereo unspecified), the “Percent Effect” value is on record as 124.6%. For the compound `CN1C(Cn2cccn2)C[C@@H]2CN(Cc3cnn(C)c3)CC[C@@H]21` (stereo partly specified), the “Percent Effect” value is given as 88.14%.

For `O=C(C(O)c1ccccc1Cl)N1CCCN(Cc2cccnc2)CC1` (stereo unspecified), the “Percent Effect” value is -0.1768%.

Consider `COCCN1CCC(CNC(=O)C2(c3ccccc3)CCC2)C1` (stereo unspecified), for which the “Percent Effect” value is listed as 100.1%. As for `COc1c(CNC2CCN(C(=O)C3CC3)CC2)c(C(C)C)nn1C`, the “Percent Effect” value is listed as 2.531%. Regarding `COCCOCC(=O)N1CCC(O)(c2ccc3nc(C)ccc3c2)CC1`, the “Percent Effect” value is on record as 1.515%. Consider `O=C(O)C(F)(F)F.O=C(O)C(F)(F)F.c1cncc(COCc2nnn3c2CN(Cc2ccsc2)CC3)c1`, for which the “Percent Effect” value came to 109.1%. With `Nc1nc(CN2CCN(c3nccs3)CC2)cs1`, the “Percent Effect” value is listed as -10.1%. For `Cc1ccc(C(F)(F)F)cc1NCC(=O)Nc1c(C)nn(C)c1C`, the “Percent Effect” value was 5.729%.

Take `Cc1c(CS(C)(=O)=O)cccc1NCC1CCCCC1`: the “Percent Effect” value is reported as 1.975%. Turning to `Cc1ccc(C(C)NC(=O)Cc2c(C)nc3c(c2C)c(=O)[nH]n3C)o1` (stereo unspecified), the “Percent Effect” value is listed as -8.138%. Take `Fc1ccc(CN2CCCC(Cn3cncn3)C2)c2ncccc12` (stereo unspecified): the “Percent Effect” value is listed as 0.09463%.

With `CC1CCN(CC(O)Cn2cnc3ccsc3c2=O)CC1` (stereo unspecified), the “Percent Effect” value is -6.513%. Regarding `O=C(c1nnn(-c2ccccc2F)c1-c1ccccn1)N1CCSCC1`, the “Percent Effect” value is 6.252%. For the compound `O=C(c1ccc(-n2cnnc2)cc1)N1CCCC(n2ccnc2)C1` (stereo unspecified), the “Percent Effect” value came to 107.8%.

Regarding `O=C(C1CCN(c2nc3nc[nH]c(=O)c3s2)CC1)N1CCCCC1`, the “Percent Effect” value is listed as 84.01%.

In the case of `COc1ccccc1-c1nccnc1C1CCN(C(C)=O)CC1`, the “Percent Effect” value worked out at 137.3%. Take `CN(CC1(C)COC1)C(=O)c1cc(-c2ccn(C)n2)nc2ccccc12`: the “Percent Effect” value came out at 106.6%. Regarding `CC(=O)N1CCC(Oc2ccc(Cl)cn2)CC1`, the “Percent Effect” value was found to be -4.055%. Take `CCOc1ccnc(N2CCN(C(=O)CCc3cnn(C)c3)CC2)n1`: the “Percent Effect” value is -13.21%. The same measure for `CCCN1CCc2nc(SCc3ccccc3F)[nH]c(=O)c2C1`: 16.02%.

For `Cc1ccc(-c2nc(CN3CCc4c(ncn4C)C3)cs2)o1`, the “Percent Effect” value was found to be 0.8085%. Regarding `CS(=O)(=O)c1ccc(NC(=O)NCc2ccc3c(c2)CCC3)cn1`, the “Percent Effect” value is reported as 2.355%. For `CC(C)(C)c1nc(CN2CCCN(Cc3cccs3)CC2)no1`, the “Percent Effect” value was found to be 85.49%. `CCN1CCCC12CCN(C(=O)c1nccn1C)CC2.O=C(O)C(F)(F)F`: the “Percent Effect” value was -7.491%. Consider `O=C(N1CCOCC1CO)C1(c2cccs2)CCCC1` (stereo unspecified), for which the “Percent Effect” value is on record as 1.205%. Turning to `CC(CC#N)N(C)Cc1ccccc1Cl` (stereo unspecified), the “Percent Effect” value is listed as 14.98%.
